Experimental findings from PubChem BioAssay AID463173 (ICCB-Longwood Screening Facility, Harvard Medical School, 2010) are described below.

Each structure is given as a SMILES string. The campaign covered roughly 52,000 compounds. About 4,300 (8.3%) were called active. The sample as a whole holds a higher share of actives than the screen did. Values without a mark were called inactive. Cut-off read from the data, not from the text of the source: active = survival mostly below about 52% (no sharp cut-off); inactive = mostly above about 56%.

This test has as its system DeltatarO mutant. Kind of test: S. aureus survival, RN4220 and DeltatarO strains – OD600, teichoic acid synthesis inhibitors, primary screen (AID 463173). To be noted: S. aureus RN4220 wild type/DeltatarO growth, OD600, 18 h, hits give low values, screened at 18.75 µg/mL (by protocol).
As to `Cc1ccc(Cl)cc1N1CCN(C(=O)Cn2nc(C)c3sc4ccccc4c3c2=O)CC1`, the survival is 57%.

Turning to `Cc1cccc(CNC(=O)c2ccc(Cn3c(=O)c4cccn4c4cccnc43)cc2)c1`, the survival is 48% (active).

For `Cc1ccc(CNS(=O)(=O)c2cc3c(cc2C)NC(=O)CO3)cc1`, the survival was 79%.

Regarding `Cc1cc(C)c2sc(N(Cc3cccnc3)C(=O)CCOc3ccccc3)nc2c1`, the survival is 115%.

Regarding `COc1ccc(-c2cc(C(F)(F)F)nc(NCc3ccccc3)n2)cc1OC`, the survival is 42% (active).

For the compound `Cc1cccc(-c2cc(NC(=O)C(C)(C)C)n(-c3ccccc3)n2)c1`, the survival is 99%.

Consider `Cc1ccc2nc(CSc3nnc(NC(=O)COc4ccccc4F)s3)cc(=O)n2c1`, for which the survival was 70%.

For the compound `O=C(CCNS(=O)(=O)c1cccc2nsnc12)Nc1ccc(F)cc1`, the survival was 56%.

Take `CCOc1ccc(-c2cc(NC(=O)Nc3ccc(Cl)cc3)c(C(=O)OC)s2)cc1`: the survival is 101%.

As for `COc1cccc(Cn2c(Oc3cc(C)cc(C)c3)nc3c2c(=O)n(C)c(=O)n3C)c1`, the survival was 31% (active).

With `COc1ccc2oc(-c3cccc(NC(=O)c4cc([N+](=O)[O-])ccc4N4CCOCC4)c3)nc2c1`, the survival was 49%.

As for `COc1cc(S(=O)(=O)N2CCN(c3ccccc3F)CC2)c(OC)cc1Cl`, the survival is 87%.

Regarding `Cc1ccc(NC(=O)c2oc3ccccc3c2NC(=O)c2ccccc2C)cc1`, the survival is 79%.

On to `CCOC(=O)c1sc2ccccc2c1S(=O)(=O)Nc1cccc(C(F)(F)F)c1`, for which the survival was 63%.

For the compound `O=C(CSc1nnc(-c2ccc3c(c2)OCO3)o1)Oc1ccccc1`, the survival is 87%.

On to `CCC(C)NC(=O)c1ccc2c(c1)N(Cc1ccccc1F)C(=O)c1ccccc1S2=O` (centres undefined), for which the survival is 64%.

In the case of `CC1CCN(S(=O)(=O)c2ccc3c(ccn3CC(=O)NCc3ccc(N(C)C)cc3)c2)CC1`, the survival was 77%.

Consider `O=C(Nc1ccc(F)cc1F)C(Cc1ccccc1)N1Cc2ccccc2C1=O` (centres undefined), for which the survival was -4% (active).

Take `CC(C)CSc1ccccc1NC(=O)c1sc2nc(-c3ccncc3)ccc2c1N`: the survival was 46% (active).

`CCN(c1ccccc1)c1nnc(NC(=O)Nc2ccc(C)cc2)s1`: the survival was 89%.

For the compound `Cc1cc2c(C)nc3ccc(C(=O)O)cc3c2o1`, the survival was 71%.

As to `O=C1C2C3C=CC(C3)C2C(=O)N1CCN1CCN(S(=O)(=O)c2ccc(Br)cc2)CC1` (centres undefined), the survival is 60%.

With `CC(C)c1ccc2oc(-c3ccc(Cl)c(NC(=O)c4cccs4)c3)nc2c1`, the survival is 5% (active).

`COc1ccccc1NC(=O)N(Cc1nnc2n1CCCCC2)c1ccc(F)cc1`: the survival is 91%.

Regarding `CCOc1ccc(-n2c(SCC(=O)N3CCCC3)nc3c([nH]c4ccccc43)c2=O)cc1`, the survival was 98%.

Take `CCC(C(=O)N1CCN(c2ccccn2)CC1)c1ccccc1` (centres undefined): the survival is 75%.

On to `CCOCCc1nn2c(=O)cc(COC(=O)C3CCCCC3)nc2s1`, for which the survival is 88%.

Consider `CCOc1ccc(NC(=O)NC(C)c2c(-n3cccc3)sc3c2CCN(CC)C3)cc1` (centres undefined), for which the survival is 96%.

Take `CCOC(=O)c1cc2c(=O)n3ccccc3nc2n(Cc2ccco2)c1=NC(=O)c1cccc(C)c1`: the survival was 33% (active).

For `CCN(C(=O)Cn1cc(C(=O)c2ccc(F)cc2)c(=O)c2ccc(C)nc21)c1cccc(C)c1`, the survival was 71%.

In the case of `O=C(CSc1n[nH]c(-c2ccccc2Cl)n1)NCc1ccc(F)cc1`, the survival is -4% (active).

On to `CCOc1ccc(-c2nn(CC(=O)NC3CCCCC3)c3c2cnc2ccc(C)cc23)cc1`, for which the survival is 107%.

For `CCOc1ccc(NC(=O)C2CCC(N3C(=O)C4CC=CCC4C3=O)CC2)cc1` (centres undefined), the survival is 77%.

In the case of `CCOc1ccc(NC(=O)Cn2c(=O)c(CNc3ccc(CC)cc3)cc3cc4c(cc32)OCO4)cc1`, the survival is 47% (active).

With `CCN(c1ccccc1)c1nnc(NC(=O)Nc2cccc(Br)c2)s1`, the survival was 80%.

Consider `COC(=O)CNC(=O)c1cc2sccc2n1Cc1ccccc1`, for which the survival was 97%.

In the case of `COc1ccc(S(=O)(=O)CCc2nc3ccccc3n2CC(=O)O)cc1`, the survival was 113%.

On to `CCN(CC)S(=O)(=O)c1cccc2nsnc12`, for which the survival is 79%.

In the case of `COc1ccc(NC(=O)NC2COc3ccccc3C2)c(OC)c1` (centres undefined), the survival is 98%.

With `CCOc1ccc(CC(=O)Nc2c(C(=O)c3ccccc3)oc3ccc(Cl)cc23)cc1OCC`, the survival is 48%.

For `CCSc1oc(-c2ccco2)nc1S(=O)(=O)c1ccc(Br)cc1`, the survival was 54%.

Consider `COc1ccc2nc(NS(=O)(=O)Cc3ccccc3)sc2c1`, for which the survival was 75%.

As for `O=C(NC1CCCCC1)C(c1ccc(O)c(O)c1)N(C(=O)Cn1nnc2ccccc21)C1CCCCC1` (centres undefined), the survival is 99%.

On to `CCOC(=O)Cn1c(=O)n(CC2CCCO2)c2nc(-c3ccc(C(C)C)cc3)nc(C(N)=O)c21` (centres undefined), for which the survival is 6% (active).

For `NNc1ccc2nnc(C(F)(F)F)n2n1`, the survival was 73%.

Take `CC(=O)c1ccc(NC(=O)Cn2cc(S(=O)(=O)Cc3cccc(Cl)c3)c3ccccc32)cc1`: the survival was 113%.

For the compound `Cc1cccc(NC(=O)N2CCC(CN3CCc4ccccc4C3)CC2)c1C`, the survival was -2% (active).

With `Cc1ccccc1C(=O)Nc1sc2c(c1C(=O)O)CCC(C(C)(C)C)C2` (centres undefined), the survival was -2% (active).

Consider `CCOC(=O)c1c(NC(=O)COc2ccc(C)cc2C(C)(C)C)sc2c1CCC(C)C2` (centres undefined), for which the survival was 55%.

For `CC(Nc1ncnc2c1cnn2-c1cccc(Cl)c1)c1ccccc1` (centres undefined), the survival is 124%.

For the compound `CCC1CN(C(=O)NCc2ccc(C)cc2)c2cc(Cl)ccc2O1` (centres undefined), the survival was 93%.

For the compound `CCCCCN1C(C(=O)c2ccccc2)=C(NC(=O)c2ccc(OC)cc2)c2ccccc2S1(=O)=O`, the survival is 57%.

Regarding `CCCN(CCC)C(=O)Cn1c(=O)n(-c2cccc(C(F)(F)F)c2)c(=O)c2c(C)c(C)sc21`, the survival was 44%.

As for `O=C(CNS(=O)(=O)c1ccc(Br)s1)N1CCN(c2ccccc2F)CC1`, the survival was 36% (active).

For the compound `CCOc1ccc(NC(=O)CC2Nc3cccc4cccc(c34)NC2=O)cc1` (centres undefined), the survival is 37% (active).

For the compound `O=C(NCCN1CCN(c2ccccc2)CC1)Nc1ccccc1Br`, the survival is 87%.

For the compound `Cc1c(C(=O)Nc2ccccc2)sc2nc(-c3cc4cc(Cl)ccc4oc3=O)[nH]c(=O)c12`, the survival is 45% (active).

`COc1ccc(-c2cn3c(n2)sc2cc(C(=O)NCc4cccs4)ccc23)cc1`: the survival was 55% (active).

Consider `COc1ccc(C(=O)N2CCC(C(=O)O)CC2)cc1`, for which the survival was 97%.

Consider `CCc1ccccc1NC(=O)CN1CCCN(Cc2cc(C)ccc2C)S1(=O)=O`, for which the survival is 94%.

For `CCN(CC)S(=O)(=O)c1nnc(NC(=O)COc2ccc(Cl)cc2)s1`, the survival is 87%.

On to `Cc1ccc(O)c(NC(=O)c2cc(-c3ccc4c(c3)OCO4)on2)c1`, for which the survival was 71%.

In the case of `COC(=O)c1ccccc1NS(=O)(=O)c1cc2c3c(c1)CC(=O)N3CCC2`, the survival is 46% (active).

For `CC1CCCN(S(=O)(=O)c2ccc(N3CCCCS3(=O)=O)cc2)C1` (centres undefined), the survival is 74%.

For the compound `Cc1nc2nc(SCC(=O)NCc3ccccc3)nn2c(C)c1Cc1ccccc1Cl`, the survival is 147%.

As to `COc1ccc(-c2cc(C(=O)Oc3ccc(C)cc3)c3ccccc3n2)cc1`, the survival was 11% (active).

With `COc1ccc2c(C)c(CCC(=O)NCc3ccccc3Cl)c(=O)oc2c1C`, the survival is 63%.

As to `COC(=O)c1ccc(NC(=O)CC2C(=O)N(c3cccc(C)c3)C(=O)N2Cc2ccco2)cc1` (centres undefined), the survival is 92%.

With `CCOc1ccc(Nc2sc(C(=O)c3ccc(F)cc3)c(N)c2S(=O)(=O)c2ccc(C)cc2)cc1`, the survival is 52% (active).

Turning to `Cc1ccccc1NC(=O)c1ccc2nc(Cc3ccccc3)oc2c1`, the survival is 102%.

In the case of `COc1ccc(CNC(=O)c2c3c(nc4ccccc24)C(=O)N(C2CCCCC2)C3)cc1`, the survival is 83%.

On to `COc1ccc(OC)c(NC(=O)CSc2c3c(nc4ccccc24)CCCC3)c1`, for which the survival was 93%.

With `COc1ccc(OC)c(CCNC(=O)C(C)n2c(C)c3cnn(-c4ccccc4)c(=O)c3c2C)c1` (centres undefined), the survival is 82%.

With `O=C(Nc1ccccc1F)C(c1ccccc1)N1Cc2ccccc2C1=O` (centres undefined), the survival was 72%.

Consider `CCOC(=O)C1CCCN(C(=O)c2ccccc2NC(=O)c2nsc3ccccc23)C1` (centres undefined), for which the survival was 130%.

For `Cc1nn(CCCC(=O)Nc2ccccc2C(F)(F)F)c(=O)c2c1sc1ccccc12`, the survival is 74%.

`O=C(CSc1nc(-c2ccccc2)no1)N1CCN(c2ccccc2)CC1`: the survival was 99%.

Consider `COc1ccc(Cl)cc1NC(=O)c1ccc2c(c1)CCN2S(C)(=O)=O`, for which the survival is 81%.

On to `Cc1cc(F)ccc1NC(=O)CCSc1nc(-c2ccco2)cc(C(F)(F)F)n1`, for which the survival was 45%.

As to `COc1ccc2cc3cc(C(=O)Nc4ccccc4C)oc3nc2c1`, the survival was 116%.

For `CN(C)c1ccc(CNC(=O)c2ccc(NC(=O)c3nsc4ccccc34)cc2)cc1`, the survival is 84%.

For `COc1ccc(OC)c(NC(=O)CN2CCCN(Cc3ccccc3Cl)S2(=O)=O)c1`, the survival is 128%.

As for `O=S(=O)(NCc1ccco1)c1cccc(S(=O)(=O)N2CCCCC2)c1`, the survival was 90%.

Regarding `Cn1nnc2c(N3CCN(c4ccccc4F)CC3)ncnc21`, the survival is 83%.

For the compound `COC(=O)Cn1c(CN2CCN(c3ccc(OC)cc3)CC2)nc2c1c(=O)[nH]c(=O)n2C`, the survival is 88%.

`Cc1ccccc1-c1ncnn1-c1sc2c(c1C#N)CCCCC2`: the survival was 72%.

In the case of `Oc1ccc(NCc2ccccc2OCc2ccccc2F)cc1`, the survival is 60%.

As to `COc1ccc(NC(=O)CSc2nccn2Cc2ccco2)cc1OC`, the survival was 73%.

Regarding `CCOC(=O)c1c(NC(=O)c2cc(-c3cccc(Cl)c3)on2)sc(C(C)=O)c1C`, the survival was 56%.

Regarding `O=C(Nc1ccccc1C(F)(F)F)C1(S(=O)(=O)c2ccc(Cl)cc2)CC1`, the survival is 84% (active).

Take `c1ccc2[nH]c(CN3CCCCC3)nc2c1`: the survival is 59%.

For the compound `CCOC(=O)C1=C(CN2CCN(c3cccc(OC)c3)CC2)NC(=O)NC1c1ccc(OC)cc1` (centres undefined), the survival is 88%.

Turning to `COc1ccc(OC)c(NC(=O)CSc2ccc(-c3sc(C)nc3C)nn2)c1`, the survival is 83%.

Regarding `CCCCOC(=O)c1ccc(NC(=O)c2sc3nc(C)cc(C)c3c2N)cc1`, the survival is 65%.
